# Data: PubChem BioAssay AID641 (Vanderbilt High Throughput Screening Facility, 2007)
# In all, about 58,000 compounds went through this assay and about 3,400 (5.9%) were called active.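 How the source made its calls: active means luminescence count or its row- and column-corrected plate score outside the 99.7% band of the plate's sample wells, on either side; inactive means the rest.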 Many of the other results were omitted from the sample, so actives are more common in it than they were.
# Biological target: D(1A) dopamine receptor (Homo sapiens) (UniProt P21728)
# Test: D1 CRE-luciferase signal change, two-sided – cell-based, HEK293 D1, dopamine EC30, D1 allosteric modulator project, primary screen (AID 641)
# Conditions: dopamine EC30 potentiation, at 10 µM, actives deviate in either direction
# D(1A) dopamine receptor (Homo sapiens), sequence (P21728 whole entry, looked up): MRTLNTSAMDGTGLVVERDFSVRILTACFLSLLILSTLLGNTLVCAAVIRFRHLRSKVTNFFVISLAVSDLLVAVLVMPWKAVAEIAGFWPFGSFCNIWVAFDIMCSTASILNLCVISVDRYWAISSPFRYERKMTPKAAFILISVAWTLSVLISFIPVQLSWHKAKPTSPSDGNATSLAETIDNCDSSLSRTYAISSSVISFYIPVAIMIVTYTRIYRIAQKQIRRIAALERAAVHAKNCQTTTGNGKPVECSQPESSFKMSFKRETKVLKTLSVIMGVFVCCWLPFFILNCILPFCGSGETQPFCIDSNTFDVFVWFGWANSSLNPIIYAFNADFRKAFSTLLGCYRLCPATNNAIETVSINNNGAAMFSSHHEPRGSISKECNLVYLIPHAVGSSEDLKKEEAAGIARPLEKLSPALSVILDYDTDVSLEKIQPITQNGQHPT
row,Compound,B-score
1,Cn1cccc1C(=O)NC(=O)COC(=O)Cc1coc2ccc3ccccc3c12,-0.19 (inactive)
2,Cn1c(=O)c2cn(-c3cccc4ccccc34)cc2n(C)c1=O,3.56 (active)
3,CCn1nnc(NC(=O)c2c(OC)cccc2OC)n1,-0.273 (inactive)
4,COc1ccc(CCNC(=O)c2cc3sccc3n2C)cc1OC,4.1 (active)
5,CCc1ccccc1NC(=O)c1cccs1,-0.318 (inactive)
6,CCOc1ccccc1Oc1cn[nH]c1-c1ccc(OC)cc1O,-0.51 (inactive)
7,Cc1c(-c2nn(C)c(=O)c3ccccc23)oc2ccc(F)cc2c1=O,1.77 (inactive)
8,O=C(c1ccco1)N1CCN(c2cccc(Cl)c2)CC1,-0.482 (inactive)
9,CC(C)C1C2=C(CC(C)(C)CC2=O)ON1c1ccccc1 (stereo unspecified),6.74 (active)
10,O=C(c1cccs1)N(C(=O)c1cccs1)c1ccccn1,-0.339 (inactive)
11,COc1ccc(NC(=O)CN2CCN(S(=O)(=O)c3ccc(F)cc3)CC2)cc1Cl,0.0874 (inactive)
12,CC(=O)c1c(C)c[nH]c1C,-3.34 (active)
13,COc1ccc(CCN(C)CCN2C(=O)c3ccccc3C2=O)cc1OC,0.821 (inactive)
14,Cc1ccc(S(=O)(=O)NC(C)C(=O)Nc2ccccc2C(=O)N2CCCC2)cc1 (stereo unspecified),-1.42 (inactive)
15,COc1ccc(C2SCCN2S(=O)(=O)c2ccccc2)cc1OC (stereo unspecified),0.2 (inactive)
16,CS(=O)(=O)NCc1ccc(C(=O)NCc2ccccc2)cc1,0.452 (inactive)
17,CNC(=O)CSc1nnc(CCc2ccccc2)n1-c1ccccc1,0.762 (inactive)
18,COc1ccccc1NC(=O)CSc1nnc(Cc2cccn2C)n1-c1ccc(F)cc1,-0.801 (inactive)
19,CC(C)c1cc(C(=O)O)on1,3.98 (active)
20,COc1ccc(/C(O)=C2/C(=O)C(=O)N(CCCN(C)C)C2c2ccccc2)cc1OC (stereo unspecified),-0.187 (inactive)
21,Cc1ccc(C(=O)NCCNS(=O)(=O)c2ccccc2)cc1,-0.839 (inactive)
22,COCCn1c(-c2ccc(OC)c(OC)c2)nc2ccccc21,1.2 (inactive)
23,COCCNCCOCCOc1cccc(OC)c1,-0.824 (inactive)
24,CCn1cc(C(=O)NCC2COc3ccccc3O2)c2cc(OC)c(OC)cc2c1=O (stereo unspecified),5.22 (active)
25,O=C(NCc1ccccn1)c1ccc2nc(-c3ccco3)c(-c3ccco3)nc2c1,7.64 (active)
26,CCn1c(=N)c(C(=O)NCCCOC)cc2c(=O)n3cccc(C)c3nc21,-0.055 (inactive)

row,Compound,B-score
1,CCCc1nc(N2CCN(C)CC2)c2sc(=S)n(-c3ccccc3)c2n1,0.374 (inactive)
2,COc1ccccc1Oc1ccc(S(=O)(=O)Nc2cccnc2)cc1,-1.35 (inactive)
3,Brc1cccc(-c2nnc3n2CCC3)c1,0.138 (inactive)
4,CCOC(=O)C1CCCN(C(=O)CN(c2ccc(OC)cc2)S(=O)(=O)c2c(C)noc2C)C1 (stereo unspecified),0.03 (inactive)
5,CN(C)c1nc(N)nc(CSc2nnnn2-c2cccc3ccccc23)n1,7.63 (active)
6,COC(=O)C1=CN(C)C=C(C(=O)OC)C1c1ccc(Cl)cc1Cl,0.625 (inactive)
7,CC(C)NS(=O)(=O)c1ccc(NC(=O)c2cccnc2)cc1,1.41 (inactive)
8,COc1cccc(C2/C(=C(/O)c3ccc(F)cc3)C(=O)C(=O)N2CCN(C)C)c1 (stereo unspecified),-0.0254 (inactive)
9,Cc1ccc(C(CC(=O)O)Nc2nc(N3CCCCC3)nc(N3CCCCC3)n2)cc1 (stereo unspecified),-0.363 (inactive)
10,Cc1cccc(OCc2nnc(SCC(=O)N3CCN(C(=O)c4ccco4)CC3)n2C)c1C,-0.00929 (inactive)
11,COc1ccc(C(=O)Nc2nncs2)c(OC)c1,-0.602 (inactive)
12,COc1ccc(CCNC(=O)CCCCn2c(=O)[nH]c3ccccc3c2=O)cc1OC,0.358 (inactive)
13,CCOC(=O)N1CCC(NC(=O)c2cnn3ccccc23)CC1,0.314 (inactive)
14,Cc1nnc(SCC(=O)NCc2ccccc2)s1,0.474 (inactive)
15,CCCc1nc(SCC(=O)Nc2ccccc2OC)c2c(=O)n(C)c(=O)n(C)c2n1,1.18 (inactive)
16,CCOc1ccc2[nH]c(=O)c(CN(Cc3nnnn3Cc3ccccc3)CC3CCCO3)cc2c1 (stereo unspecified),-0.307 (inactive)
17,CC(=O)N1CCc2cc(S(=O)(=O)Nc3ccccc3N3CCN(C)CC3)ccc21,-0.699 (inactive)
18,Nc1nc2n(n1)C(c1ccco1)CC(c1ccc(Cl)c(Cl)c1)N2 (stereo unspecified),0.226 (inactive)
19,Cn1c(SCc2c(F)cccc2Cl)nnc1-c1cnccn1,-0.043 (inactive)
20,COc1cccc(N2C(=O)C3CCCN3C2c2ccc(F)cc2)c1 (stereo unspecified),0.0389 (inactive)
21,O=C(CSc1nnc2scc(-c3ccc(F)cc3)n12)NCc1ccco1,6.74 (active)
22,CCc1cc(=O)oc2cc(OCC(=O)N3CCCc4ccccc43)ccc12,8.41 (active)
23,CCN(c1ccccc1)S(=O)(=O)c1ccc(N)cc1,0.0758 (inactive)
24,CCn1cc(C(=O)NCc2ccc3c(c2)OCO3)c2cc(OC)c(OC)cc2c1=O,0.436 (inactive)
25,CCCS(=O)(=O)N1CCC(C(=O)NCCc2ccc(OC)c(OC)c2)CC1,1.44 (active)
26,CCOc1ccc2[nH]c(=O)c(CN(Cc3nnnn3CCc3ccccc3)CC3CCCO3)cc2c1 (stereo unspecified),1.9 (inactive)

row,Compound,B-score
1,c1ccc(-c2[nH]ncc2-c2nc3ccccc3[nH]2)cc1,0.738 (inactive)
2,CCCn1c(C(O)c2ccc(OCC)cc2)nc2ccccc21 (stereo unspecified),-0.886 (inactive)
3,Cc1ccc(C(c2nnnn2CS(=O)(=O)c2ccc(C)cc2)N2CCC(C(N)=O)CC2)cc1 (stereo unspecified),0.737 (inactive)
4,CNC(=O)C1CC(=O)N(Cc2ccc3c(c2)OCO3)C(=Nc2ccc(F)cc2)S1 (stereo unspecified),-4.24 (active)
5,Cc1ccc(S(=O)(=O)C(C#N)c2nc3ccccc3nc2N2CCCC2)cc1C (stereo unspecified),0.792 (inactive)
6,O=C(NCc1cccnc1)c1ccc(CS(=O)(=O)c2ccc(Br)cc2)o1,-0.0969 (inactive)
7,COc1ccc(S(=O)(=O)Nc2ccc(S(=O)(=O)N3CCCCC3)cc2)cc1OC,5.58 (active)
8,O=P(c1cccs1)(c1cccs1)c1cccs1,-0.658 (inactive)
9,COc1ccc(-n2nc3c(c2NC(=O)Cc2cccc(C)c2)CS(=O)C3)cc1 (stereo unspecified),0.123 (inactive)
10,CCn1cc(C(=O)NCc2ccc(OC)cc2OC)c(=O)c2ccc(C)nc21,5.55 (active)
11,CCCN1C(=O)C(NS(=O)(=O)c2ccc(N)cc2)(C(F)(F)F)C(C(=O)OC)=C1C (stereo unspecified),-0.0535 (inactive)
12,CN(C)c1cc(N)c2ccccc2n1 (tested in a mixture with another compound),-2.66 (inactive)
13,CCOC(=O)/C=c1\s/c(=C\c2ccccc2OC)c(=O)n1CC(=O)N1CCOCC1,4.29 (active)
14,Cc1ccc(SCc2cc(=O)[nH]c(N3CCCCC3)n2)cc1,1.14 (inactive)
15,COCCNC(=O)Cn1cc2c(n1)CCCCC2,-0.978 (inactive)
16,CC(=O)c1ccc(Oc2cc(C)nc(-n3nc(C)cc3C)n2)cc1,11.6 (active)
17,CC(=O)Oc1ccc(C)cc1N1C(=O)c2ccc(C(=O)O)cc2C1=O,-0.324 (inactive)
18,CCSc1nc2c(c(=O)[nH]1)C(c1cccnc1)C(C(=O)OC(C)C)=C(C)N2 (stereo unspecified),0.843 (inactive)
19,COC(=O)COc1ccc2oc(=O)cc(C)c2c1,0.00198 (inactive)
20,CC(=O)CCS(=O)(=O)c1ccc(C)c(C)c1,1.88 (inactive)
21,COc1ccc(CCn2nnnc2C(c2ccccc2)N2CCN(C)CC2)cc1OC (stereo unspecified),0.116 (inactive)
22,Cn1c(=O)n(C)c2cc(C(=O)Nc3ccc4c(c3)OCO4)ccc21,-2.3 (inactive)
23,Cc1ccc(C2CC(c3cccc(C)c3)n3nc(N)nc3N2)cc1 (stereo unspecified),6.52 (active)
24,Nc1c(C(=O)NCc2ccccc2)nnn1Cc1cccc(Cl)c1,0.392 (inactive)
25,Cc1ccc(C)c2[nH]c(=O)c(CCNC(=O)CC(C)C)cc12,-0.219 (inactive)
26,Cc1noc(NS(=O)(=O)c2ccc(NC(=O)C34CCC(CC3)C4)cc2)c1C,-0.488 (inactive)

row,Compound,B-score
1,CCCn1c(=O)c2[nH]c(C3CCCC3)nc2n(CCC)c1=O,20 (active)
2,O=C1C(C=NCC2CCCO2)=C(O)c2ccccc21 (stereo unspecified),-0.132 (inactive)
3,O=C(C1CCN(CC2CCCCC2)CC1)N1CCCC1,0.0452 (inactive)
4,COc1ccc(Nc2oc(-c3ccccc3Cl)nc2C#N)cc1,6.96 (active)
5,Cc1ccc(-c2nc(COC(=O)c3c(C)noc3C)cs2)cc1,-0.259 (inactive)
6,O=C(Nc1cccc(F)c1)c1ccc(S(=O)(=O)N2CCCC2)cc1,-0.728 (inactive)
7,Fc1ccc2[nH]c3c(N4CCSCC4)ncnc3c2c1,-5.42 (active)
8,COc1ccc(-c2nn(-c3ccccc3)cc2C(=O)Nc2nc(CC(C)=O)ns2)cc1,0.451 (inactive)
9,COc1ccccc1N1CC(O)=C(c2nc3ccccc3s2)C1=N,-0.346 (inactive)
10,O=C1c2cccc3cccc(c23)N1CN1CCN(c2ccccn2)CC1,-2.84 (inactive)
11,COc1ccc(C(=O)Nc2ccc3c(c2)OCO3)cc1OC,1.31 (inactive)
12,CN(CCCC(=O)Nc1nccs1)S(=O)(=O)c1ccc(Cl)cc1,0.49 (inactive)
13,Fc1ccc(OCc2nn3c(Cn4nnc5ccccc54)nnc3s2)cc1,-0.628 (inactive)
14,CCCCc1c(O)nc2n(c1=O)CCS2,3.41 (active)
15,COc1ccc(-c2n[nH]c(C)c2-c2ccc(OC)c(OC)c2)c(O)c1,2.72 (active)
16,COc1cccc(-n2cc3c(c2-c2ccccc2)c(=O)n(C)c(=O)n3C)c1,0.281 (inactive)
17,CC(=O)NCC(=O)N(C)C(C(=O)Nc1ccc2c(c1)OCCO2)c1ccccc1 (stereo unspecified),1.86 (inactive)
18,CC(C)(C)NC(=O)c1cc(NC(=O)c2ccco2)cc(NC(=O)c2ccco2)c1,-0.752 (inactive)
19,C=CCSc1nc2ccccc2[nH]1,-0.468 (inactive)
20,COC(=O)C1C(=O)c2c([nH]c(C(=O)OCCSC)c2C)CC1C (stereo unspecified),0.0229 (inactive)
21,CC(CNC(=O)c1ccc(Br)o1)NC(=O)c1ccc(Br)o1 (stereo unspecified),-0.012 (inactive)
22,O=C(CSc1nnc(-c2cccs2)n1-c1ccccc1)NCc1ccco1,0.124 (inactive)
23,COc1cc2cc(CN(CCN3CCCC3)C(=O)Nc3ccccc3Cl)c(=O)[nH]c2cc1OC,-0.557 (inactive)
